PMC7862700, “An all-to-all approach to the identification of sequence-specific readers for epigenetic DNA modifications on cytosine”

Key:
Experiment in all cases: DAPPL (digital affinity profiling via proximity ligation, sequencing); 10 mM Tris-HCl pH 7.5, 50 mM NaCl, 1 mM DTT, 4% glycerol, room temperature, 30 min; GST-TFs on glutathione beads, 16-mer random dsDNA library, 0.1% formaldehyde crosslink after washing; high values mean tight binding
Conditions in all cases: protein: recombinant; tags: N-terminal GST; dsDNA, one strand shown
ERF = molecular target: T1, ERF (Homo sapiens, UniProt P50548 1-548)
T1 sequence: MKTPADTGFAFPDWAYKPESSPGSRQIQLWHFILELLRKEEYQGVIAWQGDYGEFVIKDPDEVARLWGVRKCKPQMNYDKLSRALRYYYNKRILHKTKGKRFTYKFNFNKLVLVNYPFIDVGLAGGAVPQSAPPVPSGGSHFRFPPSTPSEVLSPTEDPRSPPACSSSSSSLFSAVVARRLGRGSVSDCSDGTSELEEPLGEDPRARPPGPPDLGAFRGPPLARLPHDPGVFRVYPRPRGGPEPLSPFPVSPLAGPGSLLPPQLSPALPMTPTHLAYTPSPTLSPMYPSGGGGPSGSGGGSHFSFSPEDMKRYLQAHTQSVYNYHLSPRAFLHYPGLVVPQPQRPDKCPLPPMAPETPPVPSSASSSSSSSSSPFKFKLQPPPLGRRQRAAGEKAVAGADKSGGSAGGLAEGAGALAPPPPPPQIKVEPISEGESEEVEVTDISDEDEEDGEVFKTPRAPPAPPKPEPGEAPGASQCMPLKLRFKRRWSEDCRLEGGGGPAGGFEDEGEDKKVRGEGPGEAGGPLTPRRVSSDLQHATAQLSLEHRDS
In short: (§1)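 Yeast served to express human transcription factors as GST fusions, which were then captured on glutathione beads and labelled with DNA barcodes. Pooled with a tag-only sample, they were incubated with 200 nmole of a 16-mer random double-stranded DNA library for 30 min at room temperature in Tris/NaCl/DTT/glycerol buffer, washed, crosslinked with 0.1% formaldehyde, ligated by proximity, amplified by PCR and sequenced. Dividing each hexamer's read frequency for a factor by its frequency for the tag-only sample gives the binding signal.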

ETV3L = molecular target: T2, ETV3L (Homo sapiens, UniProt Q6ZN32 1-361)
T2 sequence: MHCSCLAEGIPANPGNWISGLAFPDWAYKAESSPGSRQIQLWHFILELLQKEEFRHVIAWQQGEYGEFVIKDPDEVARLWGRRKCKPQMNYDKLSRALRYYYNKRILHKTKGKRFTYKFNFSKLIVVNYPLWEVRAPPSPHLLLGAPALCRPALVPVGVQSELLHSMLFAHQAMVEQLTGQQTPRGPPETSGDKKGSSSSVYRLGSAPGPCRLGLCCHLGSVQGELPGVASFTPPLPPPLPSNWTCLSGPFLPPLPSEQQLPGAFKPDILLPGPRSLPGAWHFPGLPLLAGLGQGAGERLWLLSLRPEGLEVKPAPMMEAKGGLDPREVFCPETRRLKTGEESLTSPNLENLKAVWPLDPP
In short: as §1

ETS2 = molecular target: T3, ETS2 (Homo sapiens, UniProt P15036 1-469)
T3 sequence: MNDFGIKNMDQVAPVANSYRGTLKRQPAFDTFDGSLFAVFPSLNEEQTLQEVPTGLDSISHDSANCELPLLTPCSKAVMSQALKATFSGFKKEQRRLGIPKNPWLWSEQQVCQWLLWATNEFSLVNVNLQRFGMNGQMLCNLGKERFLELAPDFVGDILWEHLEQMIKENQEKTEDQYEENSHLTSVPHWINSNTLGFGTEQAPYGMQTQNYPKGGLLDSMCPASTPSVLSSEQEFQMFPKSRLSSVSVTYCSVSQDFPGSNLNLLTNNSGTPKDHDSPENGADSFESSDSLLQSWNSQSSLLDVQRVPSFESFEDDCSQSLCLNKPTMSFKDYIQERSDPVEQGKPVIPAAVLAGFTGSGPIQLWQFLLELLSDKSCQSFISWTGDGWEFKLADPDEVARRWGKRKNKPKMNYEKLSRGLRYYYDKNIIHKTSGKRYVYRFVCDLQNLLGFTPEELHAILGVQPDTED
In short: as §1

SPDEF = molecular target: T4, SPDEF (Homo sapiens, UniProt O95238 1-335)
T4 sequence: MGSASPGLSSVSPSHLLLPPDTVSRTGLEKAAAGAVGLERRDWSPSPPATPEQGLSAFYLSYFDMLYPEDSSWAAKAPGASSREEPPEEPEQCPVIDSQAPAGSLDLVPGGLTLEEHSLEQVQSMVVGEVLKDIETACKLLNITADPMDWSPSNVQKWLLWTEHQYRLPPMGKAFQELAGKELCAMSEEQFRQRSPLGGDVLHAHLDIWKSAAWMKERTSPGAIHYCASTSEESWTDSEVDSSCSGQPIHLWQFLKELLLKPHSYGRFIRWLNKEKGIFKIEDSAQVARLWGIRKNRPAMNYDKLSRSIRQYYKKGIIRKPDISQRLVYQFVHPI
In short: as §1

ETV7 = molecular target: T5, ETV7 (Homo sapiens, UniProt Q9Y603 1-341)
T5 sequence: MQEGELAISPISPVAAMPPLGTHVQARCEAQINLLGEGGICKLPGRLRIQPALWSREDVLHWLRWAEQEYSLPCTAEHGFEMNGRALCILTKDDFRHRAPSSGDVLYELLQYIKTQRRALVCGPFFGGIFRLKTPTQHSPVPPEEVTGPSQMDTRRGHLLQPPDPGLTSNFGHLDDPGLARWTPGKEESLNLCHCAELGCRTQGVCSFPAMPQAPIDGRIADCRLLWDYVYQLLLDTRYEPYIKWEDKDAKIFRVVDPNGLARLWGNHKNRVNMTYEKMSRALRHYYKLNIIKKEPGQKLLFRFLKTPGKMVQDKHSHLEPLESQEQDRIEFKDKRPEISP
In short: as §1

ELF5 = molecular target: T6, ELF5 (Homo sapiens, UniProt Q9UKW6-2 1-255)
T6 sequence: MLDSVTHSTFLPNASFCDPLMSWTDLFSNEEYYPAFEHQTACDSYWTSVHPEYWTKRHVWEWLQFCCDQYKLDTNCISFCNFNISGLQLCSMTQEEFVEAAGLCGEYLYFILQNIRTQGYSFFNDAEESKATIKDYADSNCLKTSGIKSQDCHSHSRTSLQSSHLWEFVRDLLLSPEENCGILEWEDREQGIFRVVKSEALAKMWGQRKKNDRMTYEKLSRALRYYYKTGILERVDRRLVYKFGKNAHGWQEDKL
In short: as §1

ETV3 = molecular target: T7, ETV3 (Homo sapiens, UniProt P41162-2 1-143)
T7 sequence: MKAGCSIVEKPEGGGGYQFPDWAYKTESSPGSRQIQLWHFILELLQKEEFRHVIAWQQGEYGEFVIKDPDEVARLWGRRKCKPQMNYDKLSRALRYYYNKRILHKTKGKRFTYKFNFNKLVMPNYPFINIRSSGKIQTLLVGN
In short: as §1

ETV6 = ETV6 (Homo sapiens, UniProt P41212 1-452)
In short: as §1

ETV6, sequence (P41212 whole entry): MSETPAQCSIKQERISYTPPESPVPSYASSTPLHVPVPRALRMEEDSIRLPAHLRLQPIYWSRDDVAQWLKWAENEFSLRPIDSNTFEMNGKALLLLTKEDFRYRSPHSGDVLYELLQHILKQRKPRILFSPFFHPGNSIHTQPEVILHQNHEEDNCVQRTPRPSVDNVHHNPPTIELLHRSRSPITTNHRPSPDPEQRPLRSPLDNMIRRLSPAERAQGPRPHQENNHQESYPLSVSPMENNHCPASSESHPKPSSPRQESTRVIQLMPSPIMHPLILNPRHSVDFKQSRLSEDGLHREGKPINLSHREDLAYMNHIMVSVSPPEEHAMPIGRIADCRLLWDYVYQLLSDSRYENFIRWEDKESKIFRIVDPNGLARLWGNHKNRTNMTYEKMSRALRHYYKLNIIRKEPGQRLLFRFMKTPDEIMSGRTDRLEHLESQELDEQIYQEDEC

Sequence	binding signal (ERF)	binding signal (ETV3L)	binding signal (ETS2)	binding signal (SPDEF)	binding signal (ETV7)	binding signal (ELF5)	binding signal (ETV3)	binding signal (ETV6)
AAACTC	1.24 fold enrichment (6-mer frequency, TF over GST control)	1.17 fold enrichment (6-mer frequency, TF over GST control)	1.19 fold enrichment (6-mer frequency, TF over GST control)	1.07 fold enrichment (6-mer frequency, TF over GST control)	1.24 fold enrichment (6-mer frequency, TF over GST control)	1.21 fold enrichment (6-mer frequency, TF over GST control)	1.15 fold enrichment (6-mer frequency, TF over GST control)	1.25 fold enrichment (6-mer frequency, TF over GST control)
CTATGC	1.34 fold enrichment (6-mer frequency, TF over GST control)	1.52 fold enrichment (6-mer frequency, TF over GST control)	1.44 fold enrichment (6-mer frequency, TF over GST control)	1.49 fold enrichment (6-mer frequency, TF over GST control)	1.42 fold enrichment (6-mer frequency, TF over GST control)	1.33 fold enrichment (6-mer frequency, TF over GST control)	1.55 fold enrichment (6-mer frequency, TF over GST control)	1.33 fold enrichment (6-mer frequency, TF over GST control)
CTCCAC	1.31 fold enrichment (6-mer frequency, TF over GST control)	1.45 fold enrichment (6-mer frequency, TF over GST control)	1.43 fold enrichment (6-mer frequency, TF over GST control)	1.27 fold enrichment (6-mer frequency, TF over GST control)	1.39 fold enrichment (6-mer frequency, TF over GST control)	1.35 fold enrichment (6-mer frequency, TF over GST control)	1.3 fold enrichment (6-mer frequency, TF over GST control)	1.26 fold enrichment (6-mer frequency, TF over GST control)
TTCCAA	1.27 fold enrichment (6-mer frequency, TF over GST control)	1.3 fold enrichment (6-mer frequency, TF over GST control)	1.25 fold enrichment (6-mer frequency, TF over GST control)	1.29 fold enrichment (6-mer frequency, TF over GST control)	1.27 fold enrichment (6-mer frequency, TF over GST control)	1.21 fold enrichment (6-mer frequency, TF over GST control)	1.22 fold enrichment (6-mer frequency, TF over GST control)	1.29 fold enrichment (6-mer frequency, TF over GST control)
TTCATG	1.22 fold enrichment (6-mer frequency, TF over GST control)	1.33 fold enrichment (6-mer frequency, TF over GST control)	1.33 fold enrichment (6-mer frequency, TF over GST control)	1.27 fold enrichment (6-mer frequency, TF over GST control)	1.35 fold enrichment (6-mer frequency, TF over GST control)	1.28 fold enrichment (6-mer frequency, TF over GST control)	1.4 fold enrichment (6-mer frequency, TF over GST control)	1.26 fold enrichment (6-mer frequency, TF over GST control)
AATGCC	1.12 fold enrichment (6-mer frequency, TF over GST control)	1.07 fold enrichment (6-mer frequency, TF over GST control)	1.17 fold enrichment (6-mer frequency, TF over GST control)	1.21 fold enrichment (6-mer frequency, TF over GST control)	1.22 fold enrichment (6-mer frequency, TF over GST control)	1.21 fold enrichment (6-mer frequency, TF over GST control)	1.24 fold enrichment (6-mer frequency, TF over GST control)	1.19 fold enrichment (6-mer frequency, TF over GST control)
TCACTC	1.27 fold enrichment (6-mer frequency, TF over GST control)	1.16 fold enrichment (6-mer frequency, TF over GST control)	1.23 fold enrichment (6-mer frequency, TF over GST control)	1.12 fold enrichment (6-mer frequency, TF over GST control)	1.2 fold enrichment (6-mer frequency, TF over GST control)	1.1 fold enrichment (6-mer frequency, TF over GST control)	1.22 fold enrichment (6-mer frequency, TF over GST control)	1.19 fold enrichment (6-mer frequency, TF over GST control)
ATATCA	1.19 fold enrichment (6-mer frequency, TF over GST control)	1.1 fold enrichment (6-mer frequency, TF over GST control)	1.2 fold enrichment (6-mer frequency, TF over GST control)	1.2 fold enrichment (6-mer frequency, TF over GST control)	1.13 fold enrichment (6-mer frequency, TF over GST control)	1.11 fold enrichment (6-mer frequency, TF over GST control)	1.23 fold enrichment (6-mer frequency, TF over GST control)	1.18 fold enrichment (6-mer frequency, TF over GST control)
